Compound activity (PubChem BioAssay)
Compounds with a hit are over-represented: about 1.6% of the library has one in this group of screens.
PKA-R2B act – activators of human PKA-R2B complex; PKA-R2B holoenzyme dissociation, Cy5-IP20 fluorescence polarization; R2B truncated from residue 108, S112A mutant; 0% DMSO only, 100% 113 µM cGMP; activation, % at 11.4 µM; 0.079% of 340,000 active; AID 504700;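 active = activation above a cutoff set at the mean over all compounds plus 3 SD, cut at about 18% in these data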;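 note: higher means more holoenzyme dissociation and a rise in polarization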
ATG4B inhibitor – ATG4B (human) cysteine protease inhibition | Q9Y4P1 | ATG4B cleavage of LC3-PLA2, NBD-HPC fluorescence, 1 h | inhibition, % at 8.33 µM | 0.51% of 340,000 active | AID 504462; in the data active = inhibition above about 40%
CendR NRP1 mod – modulators of CendR peptide binding to human neuropilin-1; inhibition, % at 25 µM; FAM-RPARPAR peptide binding to NRP-1, fluorescence polarization; AID 602438; 0.85% of 360,000 active;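 active = inhibition or corrected inhibition above about 18%, plus a signal ratio from 0.5 to 1.5, limit read from the data, passing the limit was not always enough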
Target sequence (O14786 whole entry, looked up): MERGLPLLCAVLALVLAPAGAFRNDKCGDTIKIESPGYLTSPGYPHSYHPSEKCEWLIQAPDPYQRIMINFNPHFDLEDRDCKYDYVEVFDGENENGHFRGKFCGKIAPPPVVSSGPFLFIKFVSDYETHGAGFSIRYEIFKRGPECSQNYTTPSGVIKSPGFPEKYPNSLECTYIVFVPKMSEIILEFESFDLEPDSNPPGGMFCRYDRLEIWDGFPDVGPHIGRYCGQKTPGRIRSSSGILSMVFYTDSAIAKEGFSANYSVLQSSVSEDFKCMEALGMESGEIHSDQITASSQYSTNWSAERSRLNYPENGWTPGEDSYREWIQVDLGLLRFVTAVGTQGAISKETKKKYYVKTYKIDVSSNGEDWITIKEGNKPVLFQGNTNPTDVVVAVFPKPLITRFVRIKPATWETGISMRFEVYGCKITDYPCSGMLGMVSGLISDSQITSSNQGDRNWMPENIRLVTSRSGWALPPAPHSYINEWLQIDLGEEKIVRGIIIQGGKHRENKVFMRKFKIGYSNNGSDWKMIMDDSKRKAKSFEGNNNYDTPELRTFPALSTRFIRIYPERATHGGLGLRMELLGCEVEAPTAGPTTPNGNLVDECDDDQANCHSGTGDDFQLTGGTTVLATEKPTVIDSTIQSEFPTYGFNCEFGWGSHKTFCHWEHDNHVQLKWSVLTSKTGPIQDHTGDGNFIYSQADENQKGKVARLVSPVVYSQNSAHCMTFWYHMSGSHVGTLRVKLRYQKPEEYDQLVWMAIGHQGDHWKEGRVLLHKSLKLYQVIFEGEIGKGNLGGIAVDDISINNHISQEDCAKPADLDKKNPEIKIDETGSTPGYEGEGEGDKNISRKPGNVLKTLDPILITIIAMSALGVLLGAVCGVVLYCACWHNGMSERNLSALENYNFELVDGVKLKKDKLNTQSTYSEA
VLA-4 inh – inhibition in a human VLA-4 binding assay. P13612. VLA-4 expressing cells, ligand binding flow cytometry. inhibition, % (about 7 µM as worked out from the volumes in the protocol). 0.2% of 330,000 active. AID 2557; in the data active = inhibition above about 50%
PKA-R1A activ – PKA-R1A complex activation | activation, % at 11.4 µM | PKA-R1A dissociation, Cy5-IP20 fluorescence polarization; scaled: DMSO 0%, 113 µM cGMP 100% | P00514+P68181 | 0.083% of 340,000 active;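 active = percent activation above the mean of all tested compounds plus 3 SD, cut at about 19% in these data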;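 note: higher means more PKAc released from R1A so a rise in polarization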
Each line names hits and unclear results; the compound was inactive in the other large screens.

CN(NC(=O)c1cccc(Cl)c1)c1nc(-c2ccccc2)nnc1C(F)(F)F	none
O=C(O)c1nn(-c2ccc(Cl)cc2)ccc1=O	CendR NRP1 mod 19.2
CCC(c1nnnn1C1CCCCC1)N(Cc1ccco1)Cc1cc2ccc(OC)cc2[nH]c1=O (stereo not drawn)	CendR NRP1 mod 29 (no result: VLA-4 inh)
CCCCCCSc1ccc([C@H]2N[C@@](Cc3ccccc3)(C(=O)OC)[C@H]3C(=O)N(C)C(=O)[C@@H]23)cc1OC	CendR NRP1 mod 28
C=CCN(CC=C)C(=O)c1ccc(OC2CCN(C(C)=O)CC2)c(OC)c1	none
COc1ccc(N2CCN(C(=O)CCS(=O)(=O)c3ccc4c(c3)NC(=O)CO4)CC2)cc1	none
COc1ccc(C)cc1NC(=O)c1ccc2c(c1)OCO2	none
OC(CN1CCN(Cc2ccccc2)CC1)Cn1c2ccccc2c2ccccc21 (stereo not drawn)	none
C=CCNC(=S)Nc1ccc2nsnc2c1	none
CC1(C)C(CC(=O)O)CC1C(=O)O (stereo not drawn)	CendR NRP1 mod 24 (no result: VLA-4 inh)
Cc1noc(C)c1C(=O)N(CC(=O)Nc1ccccc1Br)Cc1ccco1	none
COc1ccc(C)cc1NC(=O)c1cccc(C(=O)Nc2cc(C)ccc2OC)c1	CendR NRP1 mod 33
COc1cc(C(=O)COC(=O)c2ccc([N+](=O)[O-])o2)cc(OC)c1OC	CendR NRP1 mod 21.4
CCCCC1=CC2=CC(=O)C(C)(OC(=O)CC)C(=O)C2=CN1C(CO)CO (stereo not drawn)	CendR NRP1 mod 35
C[C@H]1CCC[C@@]2(O[C@@H](CCO)C[C@@H](O)[C@@H]2O)O1	CendR NRP1 mod 25 (no result: VLA-4 inh)
NS(=O)(=O)c1ccc(NC(=O)CN2CCN(S(=O)(=O)c3cccs3)CC2)cc1	none (no result: VLA-4 inh)
OCC[C@@H]1C[C@@H](O)[C@H](O)[C@@]2(CCCc3ccccc3O2)O1	CendR NRP1 mod 25
Cc1ccc(NC(=O)CCNC(=O)c2ccc([N+](=O)[O-])cc2)cc1S(=O)(=O)N(C)C	CendR NRP1 mod 39
COC(C[C@@H](O)C[C@H](O)[C@@H](C)OCc1ccccc1)OC	CendR NRP1 mod 20.9 (no result: VLA-4 inh)
Cc1ccc(NC(=O)COC(=O)c2cc(=O)c3cc(F)ccc3o2)cc1	none (no result: VLA-4 inh)
CCCn1ncc(OC)c(Cl)c1=O	CendR NRP1 mod 22.2
CCOc1ccc(N(CC(=O)Nc2ccc(C)cc2)S(=O)(=O)c2c(C)[nH]c(=O)[nH]c2=O)cc1	none
CC1(C)S[C@@H]2C(C(=O)OCc3ccccc3)NC(=O)N2C1C(=O)OCc1ccccc1 (stereo partly drawn)	CendR NRP1 mod 34
CCO[C@H]1OC(C(=O)Nc2ccccc2)=C[C@@H](c2ccc(Br)cc2)[C@@H]1CCCO	none
Cc1ccc(C)c(-n2c(SCC(=O)N3CCC(C(=O)O)CC3)nnc2-c2cccc(Cl)c2)c1	CendR NRP1 mod 27.0
OCC[C@H]1C[C@H](O)[C@@H](O)[C@]2(CCCO2)O1	CendR NRP1 mod 38
COc1ccc(CN2C(=O)C(CC(=O)NCc3cccc4ccccc34)CC(C(=O)N(C(C)C)C(C)C)=C2C)cc1 (stereo not drawn)	none (no result: PKA-R2B act, ATG4B inhibitor, VLA-4 inh, PKA-R1A activ)
COc1ccccc1NS(=O)(=O)c1cc(NC(=O)c2ccc3c(c2)OCCO3)ccc1C	CendR NRP1 mod 29.8
COc1ccc(NC(=S)NC2CC3CCC(C2)N3Cc2ccco2)cc1 (stereo not drawn)	CendR NRP1 mod 21
CCOC(=O)Cc1csc(NC(=O)CSc2ncnc3c2cnn3-c2ccccc2Cl)n1	CendR NRP1 mod 21 (no result: VLA-4 inh)
CC(C)(C)n1cnc2cc(NS(=O)(=O)c3ccccc3)ccc21	CendR NRP1 mod 23
O=C1CSC(c2cn(-c3ccccc3)nc2-c2ccccc2)N1Cc1ccco1 (stereo not drawn)	none
Cn1ccc2c(-c3ccc(F)cc3)cc3c(c21)C1CCC3C1 (stereo not drawn)	none (no result: PKA-R2B act, ATG4B inhibitor, VLA-4 inh, PKA-R1A activ)
O=C1C=C(c2ccc3c(c2)OCO3)C[C@@H](c2ccc3c(c2)OCO3)C1	none
OCC[C@@H]1C[C@H](O)[C@@H](O)[C@@]2(CCCO2)O1	CendR NRP1 mod 24 (no result: VLA-4 inh)
COc1cccc(CNc2nc3cc(-c4ccc(OC)cc4C)sc3c(=O)n2C)c1	CendR NRP1 mod 25.0 (no result: PKA-R2B act, ATG4B inhibitor, VLA-4 inh, PKA-R1A activ)
O=C(Nc1ccccc1Cl)c1cc(C2CCCCN2C(=O)CCc2ccccc2)on1 (stereo not drawn)	none (no result: PKA-R2B act, ATG4B inhibitor, VLA-4 inh, PKA-R1A activ)
CN1CCN(c2nc(-c3ccccc3)ncc2S(C)(=O)=O)CC1	CendR NRP1 mod 16.6
CSC[C@H]1CN(c2ccccc2)C(=O)[C@@H]1CC(=O)Nc1ccc(Br)cc1	none (no result: ATG4B inhibitor, VLA-4 inh)
Cc1ccccc1CNC(=O)Nc1ccc(Cl)cc1	none
Cc1cnc(CNc2nc3cc(-c4ccccc4C)sc3c(=O)n2C)cn1	CendR NRP1 mod 28.2 (no result: PKA-R2B act, ATG4B inhibitor, VLA-4 inh, PKA-R1A activ)
CCN1C/C(=C\c2cc(OC)c(OC)c(OC)c2)C2=NN(c3ccccc3)C(c3cc(OC)c(OC)c(OC)c3)C2C1 (stereo not drawn)	none (no result: VLA-4 inh)
O=C(NCc1ccc(F)cc1)c1cc(C2CCCCN2C(=O)CCCc2ccccc2)on1 (stereo not drawn)	CendR NRP1 mod 49 (no result: PKA-R2B act, ATG4B inhibitor, VLA-4 inh, PKA-R1A activ)
COc1cc(/C=c2\sc3nc(=O)c(-c4ccccc4)nn3c2=O)ccc1OCCC(C)C	CendR NRP1 mod 40
CNc1cnc(-c2ccc(F)c(F)c2F)cn1	none (no result: PKA-R2B act, ATG4B inhibitor, VLA-4 inh, PKA-R1A activ)
O=C(NCCOc1nc(N2CCOCC2)nc(N2CCOCC2)n1)Nc1ccc(Cl)cc1	none
CCCCCCCCN1C(=O)[C@H](CC(=O)NCc2cccc(C(F)(F)F)c2)C[C@@]2(C(=O)OC)CC(C)(C)CC=C12	none (no result: PKA-R2B act, ATG4B inhibitor, VLA-4 inh, PKA-R1A activ)
Cn1cnc2c1c(=O)[nH]c(=O)n2C	none (no result: PKA-R2B act, ATG4B inhibitor, CendR NRP1 mod, PKA-R1A activ)
CCCCC1CCC(C(=O)N(CCOC)c2c(N)n(CCCC)c(=O)[nH]c2=O)CC1 (stereo not drawn)	none
N#Cc1cccc(C(=O)C(=O)N2CCN(C(=O)OCc3ccccc3)CC2)c1	none (no result: PKA-R2B act, ATG4B inhibitor, VLA-4 inh, PKA-R1A activ)
Cc1cc(NC(=O)CSc2nc(N)c(NC(=O)c3ccc(F)c(F)c3)c(=O)[nH]2)no1	CendR NRP1 mod 22.6
CC(/C=C/c1ccccc1)=N\NC(=O)CCc1ccccc1	CendR NRP1 mod 23.9
COc1cc2c(cc1OC)CN(C1CCC(C(C)(C)C)CC1)CC2 (stereo not drawn)	none (no result: VLA-4 inh)
Cc1ccc(NC2CCCN(C(=O)c3ccc4nccnc4c3)C2)cc1C (stereo not drawn)	CendR NRP1 mod 43
CN(Cc1ccc(Cl)cc1)C(CCc1ccccc1)C(=O)NC1CCCCC1 (stereo not drawn)	CendR NRP1 mod 19.6 (no result: PKA-R2B act, ATG4B inhibitor, VLA-4 inh, PKA-R1A activ)
COCCN1C=C(C(=O)OC)C(c2ccccc2Cl)C(C(=O)OC)=C1	CendR NRP1 mod 22
COC(=O)N/N=C(C)/C=C/c1ccccc1	none
